In the supplement of paper PMC3724861:
The entries come from a sample that favours hits as a whole. How many sequences the whole screen found active is unknown. Unmarked numbers belong to inactive results.

system: T1, Caupolican (Caup) homeodomain DNA-binding domain; test: PBM E-score (8-mer, recovered from the published 9-mer minima) (E-score (dimensionless, -0.5 to 0.5)); Drosophila protein; higher = stronger relative binding preference, active = 0.31 or more
T1 sequence: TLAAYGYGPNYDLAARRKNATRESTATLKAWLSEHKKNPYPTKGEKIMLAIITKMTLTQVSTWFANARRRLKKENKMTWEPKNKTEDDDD
How it was run: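 Caup's homeodomain DNA-binding domain (residues 214-303) was made by in vitro transcription and translation and applied at 100 nM to custom-designed protein binding microarrays. Each value is an enrichment score that gives relative binding preference for a short DNA word, with higher meaning stronger. The 8-mer values were recovered from published 9-mer scores, each of which was the minimum of its two constituent 8-mer scores. A cutoff of 0.31 marks candidate sites.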

Row | Sequence | PBM E-score
1 | AGTTGGGC | -0.15
2 | GCATGGCA | -0.0563
3 | ACATGAAA | 0.314 (active)
4 | AAGGAATT | -0.0309
5 | CAATGTAC | 0.287
6 | ATGCGGGA | -0.0659
7 | GGCCGCGA | -0.26
8 | CATATCGG | 0.0413
9 | CTAGCGAG | -0.138
10 | CCACAGGA | -0.0146
11 | CATTACAC | 0.311 (active)
12 | TTACAAAA | 0.203
13 | GAGCTGTA | 0.079
14 | AGGTACAG | 0.146
15 | ACATGACA | ≥ 0.43 (active)
16 | AAGCCAGG | -0.171
17 | ATCGCAAG | -0.0386
18 | TGTCATAA | 0.338 (active)
19 | AGTACTAT | 0.165
20 | GTTACATA | 0.365 (active)
21 | GGACATAC | 0.179
22 | ACACGTAA | 0.309
23 | TATTGAAA | 0.117
24 | ACTGACAG | 0.0804

Row | Sequence | PBM E-score
25 | GTGTCAGA | 0.245
26 | AATCCCTA | 0.0149
27 | AAATTACA | 0.329 (active)
28 | GCCATCGA | -0.0979
29 | ACATGGTG | 0.366 (active)
30 | GCATGTAA | 0.409 (active)
31 | GAATGTTA | 0.234
32 | AACTGTAA | 0.197
33 | ATATGTCA | 0.305
34 | GCAGTCGA | -0.135
35 | ACTAGTGA | 0.113
36 | AGCCGAAT | -0.0412
37 | ACAAAGGA | 0.131
38 | CAATGTTC | 0.218
39 | GCCATGGA | -0.137
40 | CCCACTAG | -0.195
41 | CTCACCCC | -0.125
42 | TAACTAAA | 0.109
43 | CAACTCAC | 0.0566
44 | CGCCCATA | -0.126
45 | AGCGAGGG | -0.182
46 | AGCACTGA | -0.0101
47 | AGATGTCC | 0.234
48 | ACGAACCT | -0.0743

Row | Sequence | PBM E-score
49 | CCGTGTTA | 0.321 (active)
50 | ATAGGGGA | -0.137
51 | ACACATAT | 0.323 (active)
52 | ACATGATG | 0.351 (active)
53 | AACAAACG | 0.114
54 | CTCGCACA | -0.0236
55 | ACCAGTTC | -0.0567
56 | GGGTCTGA | -0.193
57 | AAGATCGA | 0.0302
58 | AGTGATAA | 0.126
59 | AGGTAGGA | -0.0302
60 | CTGTCACA | 0.167
61 | AGCGCAAG | -0.181
62 | ACACGACA | ≥ 0.386 (active)
63 | CTGGGTTC | -0.0931
64 | GGACAAGA | 0.264
65 | GAGATGTA | 0.329 (active)
66 | AACGAATG | 0.00089
67 | CTACATTA | 0.199
68 | ATCGCTTG | -0.0165
69 | GACATACC | 0.169
70 | AAATGTTG | 0.201
71 | ACACGTCA | 0.325 (active)
72 | CTATTACC | 0.0284

Row | Sequence | PBM E-score
73 | ACTGCCTG | -0.0684
74 | ATGTTCGA | 0.34 (active)
75 | AGTTACAT | 0.319 (active)
76 | AAACACGC | 0.248
77 | GCGTGTAA | 0.327 (active)
78 | AGCACGCC | -0.187
79 | ATGTGTAG | 0.193
80 | CCGACGCG | -0.167
81 | CCGGCTCA | -0.123
82 | CTTTGCGA | -0.0806
83 | CATGTTAG | 0.408 (active)
84 | AATTGCAT | 0.0474
85 | CGACATCA | 0.284
86 | AACAACGC | 0.182
87 | CCAGGTCG | -0.0728
88 | ATATTCGC | 0.0752
89 | AATGTACC | 0.192
90 | ACTGCCGG | -0.163
91 | CTGATTAA | 0.162
92 | CGAATCTC | 0.0162
93 | GACTTGTA | 0.38 (active)
94 | CGCTTGTC | 0.272
95 | ACTATAAT | 0.162
96 | GTTACACA | 0.339 (active)

Row | Sequence | PBM E-score
97 | CATCTTGC | 0.0649
98 | ACTTTTCG | 0.0288
99 | ACAGATAT | 0.159
100 | GATCGCAC | 0.0699
101 | AACACGCT | 0.267
102 | ATGGTACC | 0.0486
103 | GAGACACC | -0.0907
104 | ATGAACAC | 0.332 (active)
105 | TAGATGGA | 0.0256
106 | AACGGGCC | -0.162
107 | CCAGCCGG | -0.247
108 | GCGGTCTA | -0.0746
109 | ATGAGCTC | -0.0796
110 | TACAGAGA | 0.12
111 | AGTTACCA | 0.113
112 | ACAGTACG | 0.0926
113 | CAGTGTAC | 0.207
114 | ACAACAAC | 0.36 (active)
115 | GACGTGTA | 0.344 (active)
116 | AGTGACAT | 0.354 (active)
